Laboratory results: the supplement of paper PMC7411054

Legend:
Details in all cases: treatment time: 24 h
A549-ACTB-RAB5A [1] = assay: lowest phenotypically active concentration; higher = less potent
Method in brief: (§1)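 After 24 h at 0.3, 1, 3 or 9 µM, with four wells per treatment, fifteen gene-edited A549, HepG2 and WPMY1 reporter lines carrying BFP, GFP and RFP/FusionRed were imaged live. Each well's live-cell features were expressed relative to solvent control wells. Deviation required ≥3 of 4 wells past the 95th percentile of control Euclidean distances, and reproducibility a median replicate Pearson correlation over the 95th percentile of non-replicates. Phenotypic activity rested on both.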

A549-CANX-COX4 [2] = assay: as above
Method in brief: as §1

A549-GM130-SQSTM1 [3] = assay: as above
Method in brief: as §1

A549-TP53BP1-CLTA [4] = assay: as above
Method in brief: as §1

A549-TUBA1B-RELA [5] = assay: as above
Method in brief: as §1

HepG2-TP53BP1-CLTA [6] = assay: as above
Method in brief: as §1

A549-ACTB-RAB5A [7] = assay: phenotypically active (imaging signature differs from DMSO and reproducible) at any of 0.3-9 uM (binary (1 = active, 0 = inactive)); higher = active
Method in brief: as §1

A549-CANX-COX4 [8] = assay: as above
Method in brief: as §1

A549-GM130-SQSTM1 [9] = assay: as above
Method in brief: as §1

A549-TP53BP1-CLTA [10] = assay: as above
Method in brief: as §1

A549-TUBA1B-RELA [11] = assay: as above
Method in brief: as §1

HepG2-ACTB-RAB5A = assay: as above
Method in brief: as §1

HepG2-CANX-COX4 = assay: as above
Method in brief: as §1

HepG2-GM130-SQSTM1 = assay: as above
Method in brief: as §1

HepG2-TP53BP1-CLTA [12] = assay: as above
Method in brief: as §1

HepG2-TUBA1B-RELA = assay: as above
Method in brief: as §1

WPMY1-CANX-COX4 = assay: as above
Method in brief: as §1

WPMY1-GM130-SQSTM1 = assay: as above
Method in brief: as §1

WPMY1-TP53BP1-CLTA = assay: as above
Method in brief: as §1

WPMY1-TUBA1B-RELA = assay: as above
Method in brief: as §1

SMILES: COc1cc(N2CCOCC2)ccc1Nc1ncc(Cl)c(Nc2ccccc2NS(C)(=O)=O)n1
- lowest phenotypically active concentration (A549-ACTB-RAB5A [1]): 3 µM
- lowest phenotypically active concentration (A549-CANX-COX4 [2]): 3 µM
- lowest phenotypically active concentration (A549-GM130-SQSTM1 [3]): 3 µM
- lowest phenotypically active concentration (A549-TP53BP1-CLTA [4]): 3 µM
- lowest phenotypically active concentration (A549-TUBA1B-RELA [5]): 3 µM
- lowest phenotypically active concentration (HepG2-TP53BP1-CLTA [6]): 3 µM
- phenotypically active (A549-ACTB-RAB5A [7]): 1 (active)
- phenotypically active (A549-CANX-COX4 [8]): 1 (active)
- phenotypically active (A549-GM130-SQSTM1 [9]): 1 (active)
- phenotypically active (A549-TP53BP1-CLTA [10]): 1 (active)
- phenotypically active (A549-TUBA1B-RELA [11]): 1 (active)
- phenotypically active (HepG2-ACTB-RAB5A): 1 (active)
- phenotypically active (HepG2-CANX-COX4): 1 (active)
- phenotypically active (HepG2-GM130-SQSTM1): 1 (active)
- phenotypically active (HepG2-TP53BP1-CLTA [12]): 1 (active)
- phenotypically active (HepG2-TUBA1B-RELA): 1 (active)
- phenotypically active (WPMY1-CANX-COX4): 1 (active)
- phenotypically active (WPMY1-GM130-SQSTM1): 1 (active)
- phenotypically active (WPMY1-TP53BP1-CLTA): 1 (active)
- phenotypically active (WPMY1-TUBA1B-RELA): 1 (active)

SMILES: Clc1ccc(C2(c3ccc(-c4cn[nH]c4)cc3)CCNCC2)cc1
- lowest phenotypically active concentration (A549-ACTB-RAB5A [1]): ≤ 0.3 µM
- lowest phenotypically active concentration (A549-CANX-COX4 [2]): ≤ 0.3 µM
- lowest phenotypically active concentration (A549-GM130-SQSTM1 [3]): ≤ 0.3 µM
- lowest phenotypically active concentration (A549-TP53BP1-CLTA [4]): ≤ 0.3 µM
- lowest phenotypically active concentration (A549-TUBA1B-RELA [5]): ≤ 0.3 µM
- lowest phenotypically active concentration (HepG2-TP53BP1-CLTA [6]): ≤ 0.3 µM
- phenotypically active (A549-ACTB-RAB5A [7]): 1 (active)
- phenotypically active (A549-CANX-COX4 [8]): 1 (active)
- phenotypically active (A549-GM130-SQSTM1 [9]): 1 (active)
- phenotypically active (A549-TP53BP1-CLTA [10]): 1 (active)
- phenotypically active (A549-TUBA1B-RELA [11]): 1 (active)
- phenotypically active (HepG2-ACTB-RAB5A): 1 (active)
- phenotypically active (HepG2-CANX-COX4): 1 (active)
- phenotypically active (HepG2-GM130-SQSTM1): 1 (active)
- phenotypically active (HepG2-TP53BP1-CLTA [12]): 1 (active)
- phenotypically active (HepG2-TUBA1B-RELA): 1 (active)
- phenotypically active (WPMY1-CANX-COX4): 1 (active)
- phenotypically active (WPMY1-GM130-SQSTM1): 1 (active)
- phenotypically active (WPMY1-TP53BP1-CLTA): 1 (active)
- phenotypically active (WPMY1-TUBA1B-RELA): 1 (active)

SMILES: CC(C)NCCCn1c(Sc2cc3c(cc2I)OCO3)nc2c(N)ncnc21
- lowest phenotypically active concentration (A549-ACTB-RAB5A [1]): ≤ 0.3 µM
- lowest phenotypically active concentration (A549-CANX-COX4 [2]): ≤ 0.3 µM
- lowest phenotypically active concentration (A549-GM130-SQSTM1 [3]): ≤ 0.3 µM
- lowest phenotypically active concentration (A549-TP53BP1-CLTA [4]): ≤ 0.3 µM
- lowest phenotypically active concentration (A549-TUBA1B-RELA [5]): ≤ 0.3 µM
- lowest phenotypically active concentration (HepG2-TP53BP1-CLTA [6]): ≤ 0.3 µM
- phenotypically active (A549-ACTB-RAB5A [7]): 1 (active)
- phenotypically active (A549-CANX-COX4 [8]): 1 (active)
- phenotypically active (A549-GM130-SQSTM1 [9]): 1 (active)
- phenotypically active (A549-TP53BP1-CLTA [10]): 1 (active)
- phenotypically active (A549-TUBA1B-RELA [11]): 1 (active)
- phenotypically active (HepG2-ACTB-RAB5A): 1 (active)
- phenotypically active (HepG2-CANX-COX4): 1 (active)
- phenotypically active (HepG2-GM130-SQSTM1): 1 (active)
- phenotypically active (HepG2-TP53BP1-CLTA [12]): 1 (active)
- phenotypically active (HepG2-TUBA1B-RELA): 1 (active)
- phenotypically active (WPMY1-CANX-COX4): 1 (active)
- phenotypically active (WPMY1-GM130-SQSTM1): 1 (active)
- phenotypically active (WPMY1-TP53BP1-CLTA): 1 (active)
- phenotypically active (WPMY1-TUBA1B-RELA): 1 (active)

SMILES: COc1cc2nc(-c3cc(F)ccc3O)nc(N[C@@H]3CNC[C@H]3C(C)(C)O)c2cc1OC
- lowest phenotypically active concentration (A549-ACTB-RAB5A [1]): 3 µM
- lowest phenotypically active concentration (A549-CANX-COX4 [2]): 9 µM
- lowest phenotypically active concentration (A549-GM130-SQSTM1 [3]): 9 µM
- lowest phenotypically active concentration (A549-TP53BP1-CLTA [4]): 9 µM
- lowest phenotypically active concentration (A549-TUBA1B-RELA [5]): 9 µM
- lowest phenotypically active concentration (HepG2-TP53BP1-CLTA [6]): 1 µM
- phenotypically active (A549-ACTB-RAB5A [7]): 1 (active)
- phenotypically active (A549-CANX-COX4 [8]): 1 (active)
- phenotypically active (A549-GM130-SQSTM1 [9]): 1 (active)
- phenotypically active (A549-TP53BP1-CLTA [10]): 1 (active)
- phenotypically active (A549-TUBA1B-RELA [11]): 1 (active)
- phenotypically active (HepG2-ACTB-RAB5A): 1 (active)
- phenotypically active (HepG2-CANX-COX4): 1 (active)
- phenotypically active (HepG2-GM130-SQSTM1): 1 (active)
- phenotypically active (HepG2-TP53BP1-CLTA [12]): 1 (active)
- phenotypically active (HepG2-TUBA1B-RELA): 1 (active)
- phenotypically active (WPMY1-CANX-COX4): 1 (active)
- phenotypically active (WPMY1-GM130-SQSTM1): 1 (active)
- phenotypically active (WPMY1-TP53BP1-CLTA): 1 (active)
- phenotypically active (WPMY1-TUBA1B-RELA): 1 (active)

SMILES: CNC1CCC2(C)C(=CCC3C2CCC24CN(C)C(C)C2CCC34)C1 (stereo not given) [Isoconessimine]
- lowest phenotypically active concentration (A549-ACTB-RAB5A [1]): ≤ 0.3 µM
- lowest phenotypically active concentration (A549-CANX-COX4 [2]): 9 µM
- lowest phenotypically active concentration (A549-GM130-SQSTM1 [3]): ≤ 0.3 µM
- lowest phenotypically active concentration (A549-TP53BP1-CLTA [4]): 1 µM
- lowest phenotypically active concentration (A549-TUBA1B-RELA [5]): ≤ 0.3 µM
- lowest phenotypically active concentration (HepG2-TP53BP1-CLTA [6]): 1 µM
- phenotypically active (A549-ACTB-RAB5A [7]): 1 (active)
- phenotypically active (A549-CANX-COX4 [8]): 1 (active)
- phenotypically active (A549-GM130-SQSTM1 [9]): 1 (active)
- phenotypically active (A549-TP53BP1-CLTA [10]): 1 (active)
- phenotypically active (A549-TUBA1B-RELA [11]): 1 (active)
- phenotypically active (HepG2-ACTB-RAB5A): 1 (active)
- phenotypically active (HepG2-CANX-COX4): 1 (active)
- phenotypically active (HepG2-GM130-SQSTM1): 1 (active)
- phenotypically active (HepG2-TP53BP1-CLTA [12]): 1 (active)
- phenotypically active (HepG2-TUBA1B-RELA): 1 (active)
- phenotypically active (WPMY1-CANX-COX4): 1 (active)
- phenotypically active (WPMY1-GM130-SQSTM1): 1 (active)
- phenotypically active (WPMY1-TP53BP1-CLTA): 1 (active)
- phenotypically active (WPMY1-TUBA1B-RELA): 1 (active)
